We go through 15 compounds from PubChem BioAssay.

Experiment [1] concerns the target Cell division control protein 42 homolog (Homo sapiens) (UniProt P60953). Nature of the experiment: inhibition of fluorescent GTP binding to constitutively active Cdc42 – biochemical, multiplex bead flow cytometry, Bodipy-FL-GTP, dose response (AID 1333;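 active means fitted half-maximal concentration within the tested dose range, moderate curve steepness, a statistically real signal drop, and little compound fluorescence or tag-binding interference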). Background: In flow cytometry, cells or beads pass a laser one at a time.
For experiment [2] the target is unchanged. Briefly: inhibition of fluorescent GTP binding to wildtype Cdc42 – biochemical, multiplex bead flow cytometry, Bodipy-FL-GTP, dose response (AID 1334). Conditions: bead-based flow cytometry, Bodipy-FL-GTP binding to GST-Cdc42; at 100 µM (top of the series) unless noted.
Experiment [3] deals with GTPase HRas (Homo sapiens) (UniProt P01112). Nature of the experiment: Ras wt fluorescent GTP loading blockade – biochemical, wildtype, multiplex bead flow cytometry, dose response (AID 1335;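 active means fitted half-maximal concentration within 10 nM to 100 µM, steepness 0.5 to 2, significant signal drop, low assay interference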). Conditions: bead-based flow cytometry, Bodipy-GTP binding to GST-Ras; at 100 µM (top of the series) unless noted.
Experiment [4] has as its system Ras-related protein Rab-7a (dog), GTP binding. Briefly: blockers of fluorescent GTP binding to Rab7 – biochemical, wildtype, multiplex bead flow cytometry, dose response (AID 1336; call rule not given here).
Experiment [5] concerns the target Ras-related C3 botulinum toxin substrate 1 (Homo sapiens) (UniProt P63000). Nature of the experiment: inhibition of wildtype Rac1 nucleotide loading – biochemical, multiplex bead flow cytometry, dose response (AID 1340;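 active means dose curve with midpoint inside tested range, moderate steepness, plateau gap beyond fit error, low compound glow and bead-link interference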). Conditions: GST-Rac1 beads, Bodipy-FL-GTP binding; at 100 µM (top of the series) unless noted.
Experiment [6] has as its target GTPase HRas (Homo sapiens) (UniProt P01112). Nature of the experiment: blockade of GTP loading onto mutant Ras – biochemical, activated mutant, multiplex bead flow cytometry, dose response (AID 1341;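 active means dose-response curve with midpoint inside the tested range, moderate steepness, significant amplitude and little compound fluorescence or bead-attachment interference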;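 further: GST-tagged constitutively activated Ras mutant immobilized on beads and multiplexed with other GTPases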).

Molecules are shown by their SMILES. For part of these data: Measured potencies and affinities stand elsewhere. Active and inactive are the calls of the source.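 How the source made its calls, unless noted: active means fitted half-maximal concentration within the tested range, moderate curve steepness, significant signal drop, and little compound fluorescence or bead-linkage interference; inactive means the rest.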

Sequence of Cell division control protein 42 homolog (Homo sapiens) (P60953 whole entry, looked up): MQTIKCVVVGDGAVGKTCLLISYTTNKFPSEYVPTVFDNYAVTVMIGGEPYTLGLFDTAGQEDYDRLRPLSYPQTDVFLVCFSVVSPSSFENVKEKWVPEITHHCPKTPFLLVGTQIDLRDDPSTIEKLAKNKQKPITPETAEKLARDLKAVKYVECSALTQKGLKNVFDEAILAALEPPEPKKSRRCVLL
Sequence of GTPase HRas (Homo sapiens) (P01112 whole entry, looked up): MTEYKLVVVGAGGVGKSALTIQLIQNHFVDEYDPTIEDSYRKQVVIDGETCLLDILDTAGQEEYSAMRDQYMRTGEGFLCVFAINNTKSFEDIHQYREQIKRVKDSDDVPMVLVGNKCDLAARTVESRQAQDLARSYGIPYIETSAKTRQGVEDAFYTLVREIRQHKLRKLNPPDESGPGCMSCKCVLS

Regarding `CCCNC(=O)C(=O)NCc1ccccn1`, the compound was classed as inactive in experiment [1], in experiment [4] and in experiment [6]. In experiment [2], the fluorescence, percent of control (lower = inhibition) is 41.2%. For the same compound, the GTP binding, percent of control in experiment [3] stood at 91.1%. Moreover, in experiment [5], the GTP binding signal, raw median fluorescence (lower = inhibition) (MCF (arbitrary fluorescence units)) came out at 323.
Turning to `O=C(O)COc1ccccc1/C=N/Nc1ccc(S(=O)(=O)Nc2ccc(Cl)cc2)cc1[N+](=O)[O-]`, the call in experiment [1], in experiment [4] and in experiment [6] was inactive. The fluorescence, percent of control (lower = inhibition) in experiment [2] came out at 28.1%. Also, the GTP binding, percent of control in experiment [3] was determined as 79.9%. For the same compound, the GTP binding signal, raw median fluorescence (lower = inhibition) (MCF (arbitrary fluorescence units)) in experiment [5] is 174.
`S=c1[nH]nc(-c2ccco2)n1-c1ccc(Cl)cc1`: the result in experiment [1], in experiment [4] and in experiment [6] was inactive. Moreover, in experiment [2], the fluorescence, percent of control (lower = inhibition) was determined as 28.4%. Also, in experiment [3], the GTP binding, percent of control came to 67.6%. Further, in experiment [5], the GTP binding signal, raw median fluorescence (lower = inhibition) (MCF (arbitrary fluorescence units)) amounted to 209.
As for `O=C(CCNS(=O)(=O)c1cccc2nsnc12)N1CCN(c2ccccn2)CC1`, the outcome in experiment [1], in experiment [4] and in experiment [6] was inactive. Further, the fluorescence, percent of control (lower = inhibition) in experiment [2] came out at 52.4%. The compound further yielded a GTP binding, percent of control in experiment [3] of 64.7%. The compound further registered a GTP binding signal, raw median fluorescence (lower = inhibition) (MCF (arbitrary fluorescence units)) in experiment [5] of 203.
With `COc1cccc(N2CCN(C(=O)CCCCCNc3nc(=S)[nH]c4ccccc34)CC2)c1`, the compound was called inactive in experiment [1], in experiment [4] and in experiment [6]. The fluorescence, percent of control (lower = inhibition) in experiment [2] was found to be 38.1%. In experiment [3], this compound showed a GTP binding, percent of control of 79.5%. The compound also had a GTP binding signal, raw median fluorescence (lower = inhibition) (MCF (arbitrary fluorescence units)) in experiment [5] of 264.
Turning to `O=C(O)c1cccnc1SCc1ccc([N+](=O)[O-])cc1`, the compound was called inactive in experiment [1], in experiment [4] and in experiment [6]. Also, the fluorescence, percent of control (lower = inhibition) in experiment [2] came out at 71.2%. The compound further registered a GTP binding, percent of control in experiment [3] of 92%. Besides, in experiment [5], the GTP binding signal, raw median fluorescence (lower = inhibition) (MCF (arbitrary fluorescence units)) stood at 45.6.
As to `CC(C)n1c(O)c(N=Nc2ccc(Cl)nn2)c2ccccc21`, the compound was classed as inactive in experiment [1], in experiment [4] and in experiment [6]. Also, the fluorescence, percent of control (lower = inhibition) in experiment [2] turned out to be 69.1%. In experiment [3], this compound registered a GTP binding, percent of control of 78.2%. This compound yielded a GTP binding signal, raw median fluorescence (lower = inhibition) (MCF (arbitrary fluorescence units)) in experiment [5] of 196.
In the case of `O=C(CN1C(=O)C2C3c4ccccc4C(c4ccccc43)C2C1=O)Nc1cccc(C(=O)O)c1` (stereo not given), the compound was called inactive in experiment [1], in experiment [4] and in experiment [6]. The fluorescence, percent of control (lower = inhibition) in experiment [2] is 46.1%. Further, the GTP binding, percent of control in experiment [3] stood at 58.8%. This compound also returned a GTP binding signal, raw median fluorescence (lower = inhibition) (MCF (arbitrary fluorescence units)) in experiment [5] of 165.
For `CN(/N=C/C=C/c1ccccc1)C1=NS(=O)(=O)c2ccccc21`, the compound was called inactive in experiment [1], in experiment [4] and in experiment [6]. Further, the fluorescence, percent of control (lower = inhibition) in experiment [2] is 40.3%. The compound further had a GTP binding, percent of control in experiment [3] of 51.8%. The GTP binding signal, raw median fluorescence (lower = inhibition) (MCF (arbitrary fluorescence units)) in experiment [5] worked out at 124.
As to `Cc1ccc(N2C(=O)c3ccccc3C2Nc2cccnc2)nc1` (stereo not given), the compound was called inactive in experiment [1], in experiment [4] and in experiment [6]. Moreover, the fluorescence, percent of control (lower = inhibition) in experiment [2] was found to be 37%. In experiment [3], this compound yielded a GTP binding, percent of control of 84.5%. Besides, the GTP binding signal, raw median fluorescence (lower = inhibition) (MCF (arbitrary fluorescence units)) in experiment [5] stood at 272.
Turning to `Cc1cccc(C)c1NC(=O)CSc1ccc([N+](=O)[O-])cn1`, the result in experiment [1], in experiment [4] and in experiment [6] was inactive. The fluorescence, percent of control (lower = inhibition) in experiment [2] was found to be 85.9%. In experiment [3], this compound gave a GTP binding, percent of control of 97.1%. Besides, in experiment [5], the GTP binding signal, raw median fluorescence (lower = inhibition) (MCF (arbitrary fluorescence units)) turned out to be 246.
In the case of `CCn1c2ccccc2c2nnc(SCC(=O)NCCOC)nc21`, the call in experiment [1], in experiment [4] and in experiment [6] was inactive. Besides, the fluorescence, percent of control (lower = inhibition) in experiment [2] was determined as 50.8%. For the same compound, the GTP binding, percent of control in experiment [3] was 59.6%. In addition, the GTP binding signal, raw median fluorescence (lower = inhibition) (MCF (arbitrary fluorescence units)) in experiment [5] turned out to be 0.
As for `CCCNC(=O)Cn1c(=O)/c(=C\c2ccc(-c3ccc([N+](=O)[O-])cc3)o2)s/c1=C\C(=O)C(C)(C)C`, the call in experiment [1], in experiment [4] and in experiment [6] was inactive. Further, the fluorescence, percent of control (lower = inhibition) in experiment [2] amounted to 115%. The GTP binding, percent of control in experiment [3] worked out at 126%. Besides, the GTP binding signal, raw median fluorescence (lower = inhibition) (MCF (arbitrary fluorescence units)) in experiment [5] worked out at 300.
For the compound `COc1cccc(-n2nc3c(=S)[nH]nc(C)c3c2C)c1`, the result in experiment [1], in experiment [4] and in experiment [6] was inactive. Besides, the fluorescence, percent of control (lower = inhibition) in experiment [2] was found to be 50.1%. Moreover, the GTP binding, percent of control in experiment [3] is 63.5%. The GTP binding signal, raw median fluorescence (lower = inhibition) (MCF (arbitrary fluorescence units)) in experiment [5] worked out at 199.
On to `CSc1nc2nccc(-c3ccc(-c4ccccc4)cc3)n2n1`, for which the result in experiment [1], in experiment [4] and in experiment [6] was inactive. Moreover, the fluorescence, percent of control (lower = inhibition) in experiment [2] came to 79.7%. In addition, in experiment [3], the GTP binding, percent of control stood at 132%. Besides, the GTP binding signal, raw median fluorescence (lower = inhibition) (MCF (arbitrary fluorescence units)) in experiment [5] was 138.
